RXFP1 antag: RXFP1 (human) relaxin receptor antagonism | Q9HBX9 | HEK293-RXFP1, relaxin-stimulated cAMP HTRF, 30 min; active compounds read low | activity change, negative = inhibition, % at 57.5 µM | 0.59% of 350,000 active | AID 1259400;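 active means activity change of -60% or lower, but not beyond a set lower limit; inconclusive means change between -60% and -40%, or beyond the set limit; inactive means change above -40%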
KCNH2 WT inh: inhibitors of human wildtype KCNH2 potassium channel; Q12809; U2OS, BacMam KCNH2, thallium flux FluxOr; active compounds read low; activity change, % at 1.84 µM; 0.37% of 340,000 active; AID 720551;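 active means maximum activity change below -70%; inconclusive means maximum activity change between -70% and -50%; inactive means maximum activity change above -50%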
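U2OS cells were transduced with wild-type KCNH2 virus (2.03 x 10^8 / mL) for 4 h at room temperature, then cultured overnight at 37 C. Thallium flux was read with FluxOr dye. Rate constants were normalized to DMSO controls.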
RXFP1 ag: RXFP1 (human) receptor agonism. 0.3% of 370,000 active. HEK293T-RXFP1 cAMP TR-FRET, 30 min; response scale: percent of porcine relaxin response, buffer zero. Q9HBX9. Potency, µM (titrated, usually from 57.5 µM), for inactives: at the highest dose activation, actives largely listed as activators; active means well fitted activation curve with a large enough effect; inconclusive means small, poorly fitted or top-dose-only effect; further: potency means the concentration at half of the fitted maximal effect; nearly all actives have a fitted effect of over 60% in size
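Agonist response is measured as cAMP accumulation in an RXFP1-transfected HEK293T line under PDE4 inhibition. Values are scaled between buffer-only and 29 nM porcine relaxin, and EC50s come from standard Hill equation fits.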
pAkt inh: inhibitors of Akt phosphorylation | 0.32% of 360,000 active | activity change, % for hits at 50 µM | AID 651550 | Neuro2A IGF-stimulated pAkt S473 HTRF, 20 min; active compounds read low; in the data active means activity change below about -80%; inconclusive means mostly about -51% to -80%
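Neuro2A cells (4,500/well, DMEM with 0.5% FBS) were treated with compound at a single 50 µM final concentration, stimulated with 6 nM IGF for 20 min at 37 °C, and lysed. Phospho-Akt Ser473 was read by HTRF as 665/615 ratio ×10^4.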
KCNH2 3.1 block: blocks the human KCNH2 3.1 channel isoform; U2OS KCNH2 3.1, thallium flux FluxOr; active compounds read low; activity change, % (tested at about 1.8 µM); 0.95% of 340,000 active;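 active means maximum activity change below -70%; inconclusive means maximum activity change from -70% to -50%; inactive means maximum activity change above -50%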;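 further: thallium influx rate constant from kinetic fluorescence after stimulation buffer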
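Virally transduced U2OS (3.1 isoform, 4 h infection in dark at RT) → overnight 37 C → FluxOr + Red40 in HBSS/HEPES, 45 min → stimulation buffer, 2 min kinetic read → rate constant vs DMSO controls.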
Numbers without * were called inactive; i = inactive; ? = inconclusive; nt = no result shown. Only some compounds are listed: those with a hit (about 1.7% of all), similar ones and a draw of the others. On the % scale 0 is the no-effect control and ±100 the full control effect.

SMILES | RXFP1 antag | KCNH2 WT inh | RXFP1 ag | pAkt inh | KCNH2 3.1 block
Cc1ccccc1NC(=O)c1cc([N+](=O)[O-])ccc1NCCN1C(=O)CCC1=O | -3 | 5 | 10% | i | -159*
CCOC(=O)c1c(NC(=O)CNC2CCCCC2)sc(C)c1C | -2 | 6 | -3% | i | -83*
CCC(Sc1ccc2nnc(-c3cccnc3)n2n1)C(=O)O (stereo not drawn) | nt | -10 | 14µM* | i | 2
Cc1csc(N/N=C/c2ccc(O)c([N+](=O)[O-])c2)n1 | -8 | -1 | 0% | i | -21
CCN1C(=O)CC(N2CCC(Nc3ccc(OC)cc3)CC2)C1=O (stereo not drawn) | -8 | -3 | -3% | -106%* | -3
COC(=O)c1cccc(Nc2nc(-c3ccncc3)nc3ccccc23)c1 | 11 | -9 | 6% | i | -8
CCOC(=O)Nc1ccc2c(c1)N(C(=O)CCN1CCN(CCO)CC1)c1ccccc1S2 | -6 | 16 | nt | -124%* | -5
CCOC(=O)c1c(C)oc(NC(=O)COc2ccc(Cl)cc2C)c1C#N | -2 | -2 | 1% | i | -75*
NNC(=O)c1cccn(Cc2ccc(Cl)cc2Cl)c1=O | -2 | -88* | 0% | i | -6
CCOC(=O)C1CCCN(C(=O)c2cc3cc(Br)ccc3oc2=O)C1 (stereo not drawn) | -3 | -28 | 0% | i | -7
COc1ccc(-c2nc(CN3CCN(c4ncnc5ccccc45)CC3)c(C)o2)c(OC)c1 | -14 | -2 | 2% | i | 20
O=C(NCCc1c[nH]c2ccccc12)C1CCN(S(=O)(=O)c2ccccc2)CC1 | -6 | 1 | -1% | i | -2
CCOC(=O)c1cccc(NC(=O)NCc2cccn2Cc2ccccc2)c1 | -32 | nt | -2% | nt | nt
CCc1nc2sc3c(c2c(=S)[nH]1)CC(C)(C)OC3 | -66* | -3 | 20% | i | -2
CCOC(=O)c1cc(C#N)c(SC)nc1-c1ccccc1 | -1 | -10 | 2% | i | -36
COC(=O)C(CC(C)C)NC(=O)CNC(=O)c1ccccc1C (stereo not drawn) | 3 | 3 | 2% | i | 42
CCn1c(SCC(=O)NC2CCCCC2)nnc1-c1cccs1 | -9 | -9 | 5% | -98%* | 8
O=C(NCCCN1CCOCC1)c1ccccc1N1C(=O)[C@@H]2Cc3c([nH]c4ccccc34)C(c3cccc(Cl)c3)N2C1=O (stereo partly drawn) | nt | ? | 1% | i | -77*
COc1ccc(C(=O)N2CCN(CCNC(=O)C(=O)Nc3ccc(Br)cc3)CC2)cc1 | 2 | 20 | -2% | i | -105*
O=c1c(-c2ccccc2)c(O)c2ccccc2n1-c1ccccc1 | -1 | -18 | 0% | i | -72*
Cc1c(C(=O)NCc2ccc3c(c2)OCO3)oc2ccc(S(=O)(=O)N3CCCCCC3)cc12 | 4 | -15 | 0% | -112%* | -4
Cc1ccc2c(c1)cc(CN(Cc1ccc3c(c1)OCO3)C(=O)c1cnccn1)c1nnnn12 | 0 | 0 | 1% | i | -96*
O=C(Nc1ccc(F)cc1F)N1CCCN(c2ccc([N+](=O)[O-])cn2)CC1 | -1 | -3 | 3% | i | -1
COC(=O)c1cc(S(=O)(=O)NCC2CCN(Cc3ccc(Cl)cc3)CC2)c[nH]1 | 8 | -34 | 2% | i | ?
COc1cccc(CNC(=O)Cn2ncc3c4ccccc4n(C)c3c2=O)c1 | -7 | nt | 21% | nt | nt
O=C(CN1CCN(Cc2ccccc2)CC1)N/N=C/c1ccccc1F | -15 | -9 | -3% | i | -1
C=CCc1ccc(OCC(O)CN2CCN(c3ccccc3OC)CC2)c(OC)c1 (stereo not drawn) | -3 | -5 | 3% | i | -8
CC(=O)c1ccc(N2CCN(CC(O)COC(c3ccccc3)c3ccccc3C)CC2)cc1 (stereo not drawn) | -28 | -25 | -6% | i | -94*
COc1ccc(CC2(CO)CCN(Cc3cnn(-c4ccccc4)c3)CC2)cc1 | -10 | -45 | 1% | i | -89*
Cc1ccc(-n2c3nc(=O)[nH]c(=O)c-3cc3c(C)nn(-c4ccccc4)c32)c(C)c1 | -13 | -151* | 18% | i | -149*

Compound activity as filed in PubChem BioAssay.
